Reference: PubChem BioAssay (Tox21)
Values joined by “and” are separate entries in the source; they are usually repeats but may differ in a detail not shown here. Identical values can stand only once. Inconclusive results are not listed. Some compounds were tested as several samples or in several runs, with calls that do not always agree. Active and inactive are the calls of the source. Unless noted, calls follow the shape of the full dose curve.

Assays:
[1] = Nuclear factor erythroid 2-related factor 2/antioxidant responsive element (Nrf2/ARE) small molecule agonists: qHTS cell viability counter screen in human keratinocytes (AID 1919968; active = well fitted cell-killing curve with a large enough effect in the repeat runs; also: nearly all actives have a fitted effect of over 55% in size)
How it was run: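 Stably transfected HaCaT (KeratinoSens), 1,500/well. Test agents in DMSO were applied for 23 h, 37 C/5% CO2. CellTiter-Fluor was incubated 1 h before the fluorescence read.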

[2] = Nuclear factor erythroid 2-related factor 2/antioxidant responsive element (Nrf2/ARE) small molecule agonists: luciferase reporter gene qHTS assay in human keratinocytes (AID 1919969); also: nearly all actives have a fitted effect of over 35% in size; also: potency is read from the fitted curve at half-maximal effect
[3] = target: Gonadotropin-releasing hormone receptor (Homo sapiens) (UniProt P30968); experiment: Human gonadotropin-releasing hormone receptor (GnRHR) small molecule agonists, calcium flux assay in GnRHR-HEK293 cells (AID 1920063); also: nearly all actives have a fitted effect of over 35% in size
Gonadotropin-releasing hormone receptor (Homo sapiens), sequence (P30968 whole entry, looked up): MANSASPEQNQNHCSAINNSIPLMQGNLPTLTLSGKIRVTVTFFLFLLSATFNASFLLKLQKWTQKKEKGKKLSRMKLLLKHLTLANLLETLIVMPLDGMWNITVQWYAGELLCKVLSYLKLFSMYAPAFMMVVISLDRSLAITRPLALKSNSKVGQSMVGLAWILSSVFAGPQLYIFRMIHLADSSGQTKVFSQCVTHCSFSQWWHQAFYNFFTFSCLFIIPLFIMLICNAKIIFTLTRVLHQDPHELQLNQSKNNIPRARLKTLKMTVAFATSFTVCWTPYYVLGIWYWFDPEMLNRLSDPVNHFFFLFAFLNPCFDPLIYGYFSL
How it was run: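 Stable human GnRHR HEK293 line. 18 h plating, then calcium dye for 1 h at 37 C. Agonist-mode compound addition from DMSO stocks; fluorescence monitored 3 min.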

[4] = G protein-coupled receptor (GPCR) small molecule agonists, calcium flux assay: HEK293 wild type cell line counter screen (AID 1920065)
How it was run: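 Following 18 h incubation at 37 C/5% CO2, plates got calcium dye for 1 h; compounds, ATP or DMSO were then pinned in and fluorescence followed kinetically (480/540 nm).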

[5] = p53 small molecule agonists, cell-based qHTS assay with human liver microsomes (AID 1963577)
How it was run: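 p53RE-bla cells, 4,000/well, compound added after 5 h, with human liver microsomes 0.5 mg/mL and NADPH 0.5 mg/mL final; 16 h at 37 C, then LiveBLAzer 2 h RT, fluorescence.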

[6] = p53 small molecule agonists, cell-based qHTS assay with rat liver microsomes (AID 1963578)
How it was run: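 p53RE-bla cells, 4,000/well, pre-incubated 5 h, then given compounds plus rat liver microsomes (0.5 mg/mL final) and NADPH (0.5 mg/mL final). Incubation 16 h at 37 C; beta-lactamase reporter read by LiveBLAzer fluorescence after 2 h at room temperature.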

[7] = p53 small molecule agonists, cell-based qHTS assay with human liver microsomes: qHTS cell viability counter screen (AID 1963579); also: nearly all actives have a fitted effect of over 45% in size; also: potency is read from the fitted curve at half-maximal effect
How it was run: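 p53RE-bla cells, 4,000/well, dosed 5 hours after plating, with human liver microsomes (0.5 mg/mL final) plus NADPH (0.5 mg/mL final), 16 hours at 37 C. Viability read as CellTiter-Glo luminescence after 30 min at room temperature.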

[8] = p53 small molecule agonists, cell-based qHTS assay with rat liver microsomes: qHTS cell viability counter screen (AID 1963580); also: nearly all actives have a fitted effect of over 45% in size
How it was run: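 Cytotoxicity counter screen: intracellular ATP read by CellTiter-Glo luminescence in the p53 reporter wells. HCT-116 p53RE-bla cells were treated for 16 h at 37 C alongside rat liver microsomes and NADPH, each 0.5 mg/mL final.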

[9] = p53 small molecule agonists, cell-based qHTS assay: qHTS cell viability counter screen (AID 1963581); also: nearly all actives have a fitted effect of over 45% in size
How it was run: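 qHTS counter screen: 16 h compound exposure at 37 C of p53RE-bla HCT-116 cells (4,000 per well, seeded 5 h prior), cell viability by ATP luminescence.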

[10] = p53 small molecule agonists, cell-based qHTS assay (AID 1963582; active = well fitted activation curve with a large enough effect in the signal ratio in the repeat runs, not every such curve was filed as active; the % refers to the signal ratio)
How it was run: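 Measured: fluorescence from cleaved LiveBLAzer substrate. System: p53RE-bla cells, 16 h compound treatment at 37 C, 2 h substrate step at room temperature.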

[11] = target: 5-hydroxytryptamine receptor 2A (Homo sapiens) (UniProt P28223); experiment: 5-hydroxytryptamine receptor 2A (HTR2A) small molecule antagonists, cell-based qHTS assay (AID 1963586); also: nearly all actives have a fitted effect of over 45% in size; also: potency is read from the fitted curve at half-maximal effect
5-hydroxytryptamine receptor 2A (Homo sapiens), sequence (P28223 whole entry, looked up): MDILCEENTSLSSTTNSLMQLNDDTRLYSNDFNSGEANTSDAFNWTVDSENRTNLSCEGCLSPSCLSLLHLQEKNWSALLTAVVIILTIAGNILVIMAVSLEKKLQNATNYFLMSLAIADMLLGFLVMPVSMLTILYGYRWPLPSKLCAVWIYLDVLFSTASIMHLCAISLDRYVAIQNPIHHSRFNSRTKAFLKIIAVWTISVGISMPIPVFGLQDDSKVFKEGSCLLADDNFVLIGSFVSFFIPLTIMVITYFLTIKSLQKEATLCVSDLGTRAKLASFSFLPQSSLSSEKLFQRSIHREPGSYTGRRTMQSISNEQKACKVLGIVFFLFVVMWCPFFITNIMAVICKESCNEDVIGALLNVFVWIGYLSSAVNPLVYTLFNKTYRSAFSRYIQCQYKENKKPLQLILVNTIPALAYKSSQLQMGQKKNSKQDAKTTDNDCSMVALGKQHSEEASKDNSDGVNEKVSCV
How it was run: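 CHO cells stably expressing human HTR2A were plated for 18 h at 37 C, then loaded with calcium dye for 1 h. Compounds were preincubated 5 min at room temperature before DOI (4 nM solution) was added. Kinetic fluorescence was read for 3 min.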

[12] = target: 5-hydroxytryptamine receptor 2A (Homo sapiens) (UniProt P28223); experiment: 5-hydroxytryptamine receptor 2A (HTR2A) small molecule agonists, cell-based qHTS assay (AID 1963587); also: nearly all actives have a fitted effect of over 30% in size
How it was run: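 Kinetic calcium-flux fluorescence (2 min, 1 sec intervals) after compound addition in agonist mode. HTR2A-CHO cells were cultured 18 h, then dye-loaded 1 h at 37 C.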

[13] = target: Muscarinic acetylcholine receptor M1 (Homo sapiens) (UniProt P11229); experiment: Cholinergic receptor muscarinic 1 (CHRM1) small molecule antagonists, cell-based qHTS assay (AID 1963588); also: nearly all actives have a fitted effect of over 40% in size; also: potency is read from the fitted curve at half-maximal effect
Muscarinic acetylcholine receptor M1 (Homo sapiens), sequence (P11229 whole entry, looked up): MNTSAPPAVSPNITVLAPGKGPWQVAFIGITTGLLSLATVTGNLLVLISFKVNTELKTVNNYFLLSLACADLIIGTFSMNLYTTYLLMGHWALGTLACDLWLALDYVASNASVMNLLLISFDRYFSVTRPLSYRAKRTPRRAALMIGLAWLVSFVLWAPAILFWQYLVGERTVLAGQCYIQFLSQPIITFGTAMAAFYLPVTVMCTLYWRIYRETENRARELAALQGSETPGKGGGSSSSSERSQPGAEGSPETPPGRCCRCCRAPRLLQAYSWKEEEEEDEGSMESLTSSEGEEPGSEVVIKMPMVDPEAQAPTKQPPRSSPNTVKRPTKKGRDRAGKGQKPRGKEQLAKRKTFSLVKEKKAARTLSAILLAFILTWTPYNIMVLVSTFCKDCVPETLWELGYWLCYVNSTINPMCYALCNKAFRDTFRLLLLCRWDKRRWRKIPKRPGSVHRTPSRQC
How it was run: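 Compounds were tested at 15 concentrations in three independent runs. Dye-loaded CHRM1-CHO cells were exposed 5 min at room temperature before stimulation by acetylcholine added at 50nM. Intracellular calcium was read kinetically on FDSS for 3 min.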

[14] = target: Muscarinic acetylcholine receptor M1 (Homo sapiens) (UniProt P11229); experiment: Cholinergic receptor muscarinic 1 (CHRM1) small molecule agonists, cell-based qHTS assay (AID 1963589); also: nearly all actives have a fitted effect of over 35% in size
How it was run: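 Kinetic fluorescence (1 s intervals) of calcium-sensitive dye in human M1 CHO cells after compound addition; cells pre-incubated 18 h at 37 C/5% CO2 and dye-loaded 1 h.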

[15] = cAMP Responsive Elements (CRE) small molecule antagonists, cell-based qHTS assay (AID 1963591; active = well fitted inhibition curve with a large enough effect in the signal ratio in the repeat runs, not every such curve was filed as active; the % refers to the signal ratio)
How it was run: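 Reporter line CRE-bla HEK 293T in dialyzed-FBS DMEM; cells preincubated 18 h, treated 3 h with compound plus NKH477 (0.25 uM final); LiveBLAzer FRET, 2 h RT.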

[16] = target: Beta-2 adrenergic receptor (Homo sapiens) (UniProt P07550); experiment: Adrenergic beta2 receptor (ADRB2) small molecule antagonists, cell-based qHTS assay (AID 1963592); also: series mostly up to about 92 µM; nearly all actives have a fitted effect of over 50% in size
Beta-2 adrenergic receptor (Homo sapiens), sequence (P07550 whole entry, looked up): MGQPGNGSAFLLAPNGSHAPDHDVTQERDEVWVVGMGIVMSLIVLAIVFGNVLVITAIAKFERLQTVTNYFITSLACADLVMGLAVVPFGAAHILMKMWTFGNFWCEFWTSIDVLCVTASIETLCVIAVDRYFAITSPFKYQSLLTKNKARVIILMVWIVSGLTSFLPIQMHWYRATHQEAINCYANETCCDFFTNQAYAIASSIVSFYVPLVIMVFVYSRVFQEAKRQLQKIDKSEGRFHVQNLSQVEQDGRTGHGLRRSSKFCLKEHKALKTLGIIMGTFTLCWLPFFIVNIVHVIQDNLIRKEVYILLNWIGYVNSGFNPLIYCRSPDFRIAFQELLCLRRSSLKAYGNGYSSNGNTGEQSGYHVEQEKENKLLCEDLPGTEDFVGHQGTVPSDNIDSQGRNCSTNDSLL
How it was run: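 Assay format: CHO-ADRB2 cells, 18-20hr seeding at 37C/5% CO2, then compound plus 1nM isoproterenol agonist mix for 0.5hr RT. Homogeneous time-resolved fluorescence cAMP detection after 1hr, expressed as 665/615 nm ratio.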

[17] = target: Beta-2 adrenergic receptor (Homo sapiens) (UniProt P07550); experiment: Adrenergic beta2 receptor (ADRB2) small molecule agonists, cell-based qHTS assay (AID 1963593);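 also: CHO cells stably overexpressing human ADRB2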
How it was run: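 CHO cells stably over-expressing ADRB2 were plated overnight at 37C, then dosed with compounds plus a stimulation mix containing 100uM IBMX and 25uM Ro-20-1724 for 0.5hr at room temperature. cAMP was measured by HTRF competition, 1hr.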

[18] = target: D(2) dopamine receptor (Homo sapiens) (UniProt P14416); experiment: Dopamine D2 receptor (DRD2) small molecule agonists, cell-based qHTS assay (AID 1963594); also: nearly all actives have a fitted effect of over 35% in size
D(2) dopamine receptor (Homo sapiens), sequence (P14416 whole entry, looked up): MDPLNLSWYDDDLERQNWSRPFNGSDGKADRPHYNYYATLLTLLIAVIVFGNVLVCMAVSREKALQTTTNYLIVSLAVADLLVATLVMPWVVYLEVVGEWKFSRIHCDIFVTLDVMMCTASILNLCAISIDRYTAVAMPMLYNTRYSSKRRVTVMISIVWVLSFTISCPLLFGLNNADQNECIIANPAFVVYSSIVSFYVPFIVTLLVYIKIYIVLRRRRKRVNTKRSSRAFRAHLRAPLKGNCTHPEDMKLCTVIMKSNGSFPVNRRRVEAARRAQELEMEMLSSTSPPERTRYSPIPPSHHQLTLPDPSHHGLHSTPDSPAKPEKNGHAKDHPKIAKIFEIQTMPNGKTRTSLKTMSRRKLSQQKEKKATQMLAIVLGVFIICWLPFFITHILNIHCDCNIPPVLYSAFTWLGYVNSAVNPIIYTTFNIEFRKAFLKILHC
How it was run: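 cAMP accumulation in DRD2-HEK293 cells measured by HTRF after 1 h detection; compounds added 10 min before NKH477 (200nM […]) forskolin-analogue stimulation, 30 min at room temperature, with Ro20-1724 present at 0.1 mM final.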

[19] = target: D(2) dopamine receptor (Homo sapiens) (UniProt P14416); experiment: Dopamine D2 receptor (DRD2) small molecule antagonists, cell-based qHTS assay (AID 1963595; active = well fitted inhibition curve with a large enough effect in the signal ratio in the repeat runs, with a control signal flat; the % refers to the signal ratio)
How it was run: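 Human DRD2 antagonist qHTS measuring cAMP by HTRF. The cells are exposed to compound for 10 min, then to NKH477 (200 nM) and quinpirole (12 nM) for 30 min at RT, with Ro20-1724 (0.1 mM) present throughout.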

[20] = cAMP Responsive Elements (CRE) small molecule agonists, cell-based qHTS assay (AID 1963590)
How it was run: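 Test agents in DMSO were incubated 3 h at 37 C/5% CO2 with CRE-bla HEK 293T cells seeded 18 h earlier; LiveBLAzer B/G FRET substrate was added and read after 2 h at room temperature.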

Measured: Potency

CCC1(CC)C(=O)C=CNC1=O
not listed: [20]
inactive: all other assays above

O=NN(c1ccccc1)c1ccccc1
not listed: [15] | [16]
inactive: all other assays above

CCCCC(CC)COC(=O)c1ccc(C(=O)OCC(CC)CCCC)c(C(=O)OCC(CC)CCCC)c1 (stereo unspecified)
not listed: [13] | [17]
inactive: all other assays above

O=[N+]([O-])/N=C1\NCCN1Cc1ccc(Cl)nc1
not listed: [5] | [6] | [10] | [18]
inactive: all other assays above

CCCC(C)(COC(N)=O)COC(N)=O
active: [13] 19.9 nM
not listed: [7]
inactive: all other assays above

Nc1ccccc1C(=O)OCCc1ccccc1
488 nM (active) and inactive: [2]
not listed: [9] | [15] | [19] | [20]
inactive: all other assays above

CC1=C(C(=O)Nc2ccccc2)SCCO1
inactive and 61.1 µM (active): [2]
not listed: [9]
inactive: all other assays above

CCOP(=S)(OCC)SCn1c(=O)oc2cc(Cl)ccc21
active: [2] 32.9 µM and 61.1 µM
not listed: [5] | [6] | [8] | [15] | [17] | [19] | [20]
inactive: all other assays above

Cc1ccc2cc(C)ccc2c1
not listed: [9] | [10] | [18]
inactive: all other assays above

COP(=O)(NC(C)=O)SC (stereo unspecified)
not listed: [5]
inactive: all other assays above

N#Cc1ccccc1N
not listed: [3]
inactive: all other assays above

CCCCOC(=O)c1ccccc1C(=O)OCc1ccccc1
inactive and 5.9 nM (active): [11]
inactive and 68.6 µM (active): [2]
inactive and 646 nM (active): [7]
not listed: [4] | [5] | [9] | [17]
inactive: all other assays above

CC(C)(Cl)Cl
not listed: [8] | [18]
inactive: all other assays above

CS(=O)(=O)NC(=O)c1cc(Oc2ccc(C(F)(F)F)cc2Cl)ccc1[N+](=O)[O-]
not listed: [7] | [17]
inactive: all other assays above

N#CC(Br)Br
not listed: [5] | [6] | [7] | [10]
inactive: all other assays above
